VACV Venus inh = inhibitors of vaccinia virus (Venus reporter) | Potency, µM (top dose mostly 36.5 µM), inactives show at the highest dose activity change, negative = inhibition, usual class: inhibitors | AID 720580 | Vaccinia virus Venus reporter expression, fluorescence | actives 0.46% (n = 330,000); calls by dose curve; tested in A549 cells; further: potency means the concentration at half of the fitted maximal effect; nearly all actives have a fitted effect of over 30% in size
LASV entry inh = inhibitors of Lassa virus binding or cell entry. Lassa virus pseudotype entry inhibition, cell reporter. Potency, µM (doses to about 37.9 µM), for the others: top-dose activity change, negative = inhibition, most hits filed as inhibitors. actives 1.2% (n = 300,000). AID 540256; calls by dose curve; tested in HEK293 cells; further: potency means the concentration at half of the fitted maximal effect; nearly all actives have a fitted effect of over 50% in size
HCMV antiviral = human cytomegalovirus inhibition | AID 1259415 | HFF cells, HCMV-luciferase reporter, 72 h; hits give low values | actives 4.5% (n = 410,000) | activity change, negative = inhibition, % at 57.5 µM; in the data active means activity change below about -60%; inconclusive means no clear call, values can overlap the other calls; inactive means above about -39%
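Cell-based, HFFs, 1000 cells/well, 16 h 37C; cpds in DMSO + HCMV-luc, MOI 1 PFU/cell; 72 h 37C; OneGlo luminescence after 5 min RT; norm. to buffer vs Salinomycin 10uM.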
MARV entry inh = blocks Marburg virus binding to or entry into cells; Potency, µM (doses to about 37.8 µM), without a hit: top-dose activity change, negative = inhibition, most hits filed as inhibitors; actives 1.8% (n = 300,000); Marburg virus pseudotyped entry inhibition, cell reporter; AID 540276; calls by dose curve; tested in HEK293 cells; further: potency means the concentration at half of the fitted maximal effect
Vaccinia mCherry = vaccinia inhibition (mCherry reporter); Potency, µM (doses to about 36.5 µM), inactives show top-dose activity change, negative = inhibition, hits mostly inhibitors; Vaccinia virus mCherry reporter infection, fluorescence; actives 0.63% (n = 310,000); AID 720579; calls by dose curve; tested in A549 cells; further: potency means the concentration at half of the fitted maximal effect; nearly all actives have a fitted effect of over 35% in size
FMDV inh = antivirals against foot and mouth disease virus | FMDV antiviral cell-based qHTS | actives 1.2% (n = 410,000) | AID 1159524 | Potency, µM (top dose mostly 57.9 µM), for the others: at the highest dose activity change, negative = inhibition, hits mostly inhibitors; calls by dose curve; tested in HEK293T cells; further: read-out not given here; potency means the concentration at half of the fitted maximal effect; nearly all actives have a fitted effect of over 45% in size
Active calls of the source: *; i = inactive; ? = inconclusive; / = not tested or not shown; [ ] = dose if it differs, or a comment. Rows were chosen to be rich in hits. Some 6.5% of all compounds tested hit in one or more screens of this group. On the % scale 0 is the no-effect control and ±100 the full control effect.

SMILES	VACV Venus inh	LASV entry inh	HCMV antiviral	MARV entry inh	Vaccinia mCherry	FMDV inh
CCCCN(CC)CCNC(=S)Nc1ccc2nc(N3CCN(C)CC3)cc(C)c2c1	?	?	-3	3.5µM*	13µM*	-11%
CCOc1ccc(S(=O)(=O)Nc2ccc3c(c2)N(C(C)=O)CCC3)cc1	-16%	?	88	/	i	-24%
Cc1ccc(Cn2nnc3c(=O)[nH]c(C4CCN(C(=O)c5cccs5)CC4)nc32)cc1	/	2.9µM*	/	?	/	-20%
Cc1c(C(=O)NCCCN2CCCC2=O)oc2ccc(S(=O)(=O)N3CCOCC3)cc12	/	0%	-10	-7%	/	3%
COc1cc(/C=C/c2[nH]c(=O)[nH]c(=O)c2[N+](=O)[O-])cc([N+](=O)[O-])c1O	/	/	4	/	/	-19%
O=C(Nc1ccccn1)C1CCN(c2ncnc3c2nc2n3CCCCC2)CC1	/	/	-84*	/	/	?
Cc1ccc(C)c(Cn2c3ccccc3c3cnn(CC(=O)NC(C)c4ccccc4)c(=O)c32)c1 (configuration not stated)	-17%	-8%[46.1 µM]	-5	11%[46.1 µM]	-28%	4%
Cc1ccc(-c2nnc(Nc3ccc(Cl)c(Cl)c3)c3ccccc23)cc1S(=O)(=O)NCCO	-28%	?	-91*	/	?	17%
Cc1oc2c(c(=O)c1C)C(=O)CC(c1ccccc1)C2 (configuration not stated)	-13%	?	1	-20%	/	-28%
CC1(C)CCC[C@]2(C)[C@H]3Cc4cc(O)ccc4O[C@]3(C)CC[C@@H]12	?	/	-88*	/	?	0%
CC(=O)c1cccc(NC(=O)C(CC(C)C)NS(=O)(=O)c2ccc3c(c2)CCN3C(C)=O)c1 (configuration not stated)	-5%	10%[46.1 µM]	3	16%[46.1 µM]	-3%	19%
O=c1c2ccccc2sc2ccc(C#CC3(O)CCCCC3)cc12	?	/	-100*	/	-16%	45µM*
CN1CCC(N(C)C(=O)/C=C/c2cn(-c3ccccc3)nc2-c2cccs2)CC1	-24%	?	-111*	?	?	-27%
CCOc1ccc(NC(=O)CSc2nc3ccsc3c(=O)n2CC)cc1	-20%	-2%[46.1 µM]	?	/	-16%	-18%
COC(=O)C1(O)CC(c2ccccc2)C(C(=O)c2ccccc2)N1c1ccc(Br)cc1 (configuration not stated)	/	/	-14	/	/	/
COC(=O)C1CCN(C2CN(Cc3cn(Cc4ccc(C(F)(F)F)cc4)nn3)S(=O)(=O)C2)CC1 (configuration not stated)	/	?	-11	/	/	/
CCCCCN1C(=O)c2cc(OC)ccc2[C@@]2(C(=O)OCC)Cc3cc(Cl)ccc3[C@@H]12	?	/	-103*	/	?	7.9µM*
C[C@@]1(CO)[C@H](O)CC[C@@]2(C)[C@H]1CC[C@H]1C[C@@H]3C[C@@]12CC[C@]3(O)CO	-34%[60.7 µM]	?	/	0.52µM*	-34%[60.7 µM]	-19%[97.4 µM]
Cc1cc(NC(=O)CSc2nc(=O)cc(N)n2-c2ccc(Cl)cc2)no1	-10%	-4%[46.1 µM]	-64*	-1%[46.1 µM]	i	10%
CSc1ccc(Cn2nnc(C(=O)Nc3ccc(C)cc3Cl)c2N)cc1	-30%	-6%[46.1 µM]	-78*	11%[46.1 µM]	-16%	64%
Cc1ccc(S(=O)(=O)Nc2cc(C)c(O)cc2C)cc1	-19%	-13%[46.1 µM]	-76*	?	-18%	-3%
COc1ccc(NC2=Nc3ccccc3N3C2=Nc2c(c(C)nn2-c2ccc(C)cc2)C3c2cccnc2)cc1 (configuration not stated)	-2%	?	16	3%	-9%	-13%
COc1ccc(-c2nc(CNS(=O)(=O)c3ccc(C)cc3)cs2)cc1	-6%	?	19	?	-5%	-17%
COc1ccccc1-c1cc(C(=O)N/N=C/c2ccc(C)o2)c2ccccc2n1	-17%	?	-25	?	-16%	-16%
O=C(COC(=O)CCc1c[nH]c2ccccc12)Nc1ccccc1C(F)(F)F	/	/	-94*	/	/	-17%
SMILES	VACV Venus inh	LASV entry inh	HCMV antiviral	MARV entry inh	Vaccinia mCherry	FMDV inh
Cc1cc(NC(=O)c2c(F)cccc2F)n(-c2nc3ccccc3[nH]2)n1	/	?	-89*	?	/	?
Oc1cc2c(cc1C(c1ccc(Cl)c(Cl)c1)N1CCCC1)OCO2 (configuration not stated)	-7%	4%[46.1 µM]	-97*	?	?	?
CCCCN(C(=O)CCC(=O)O)[C@H]1CC(=O)N(c2ccc(OCCC)cc2)C1=O	/	/	/	4%	/	/
O=C(NCc1cccc(Cl)c1)c1ccc2nc(N3CCOCC3)sc2c1	-3%	/	-80*	/	9%	-6%
COc1ccc(C2CC(=O)C3=C(C2)NC(C)=C(C#N)C3c2ccc(N(C)C)cc2)cc1 (configuration not stated)	1%	13µM*	3	?	/	-14%
N#Cc1c(-n2ncnc2-c2cccc(Cl)c2)sc2c1CCCCC2	-15%	?	-1	/	-19%	?
Cc1ccc2c(Sc3ccc(Cl)cc3)c(C(=O)N3CCCCC3)[nH]c2c1	-4%	-4%[46.1 µM]	9	?	-16%	0%
Cc1sc2ccccc2[n+]1CCCC[n+]1c(C)sc2ccccc21	?	/	/	/	2.8µM*	/
CC(C)(C)c1ccc(/C=C2\Oc3cc(OC(=O)N4CCOCC4)ccc3C2=O)cc1	-7%	8.9µM*	-38	?	-11%	?
CCOC(=O)c1c(C)n(-c2ccccc2)c2ccc(OC(=O)c3ccccc3NC(=O)C(C)C)cc12	-11%	-17%[46.1 µM]	0	/	-9%	32µM*
N#Cc1c(N)nc(SCc2ccccn2)c(C#N)c1-c1cccs1	/	?	-69*	1%	/	-1%
C=CCOC(=O)N[C@H](/C(C(=O)OC)=C(\C)NCc1ccccc1)c1ccc(Br)cc1	/	/	/	7%[14.2 µM]	/	/
Cc1ccc(NC(=O)N2CC=C(c3c[nH]c4ccccc34)CC2)cc1Cl	-14%	?	-66*	/	-22%	-6%
Cc1nn(C)c(C)c1CCNC(=O)Nc1cccc(Cl)c1C	-12%	-9%[46.1 µM]	-5	/	i	15%
C[C@@H]1CN([C@@H](C)CO)S(=O)(=O)c2ccc(C#CC3CCCCC3)cc2O[C@@H]1CN(C)Cc1cccnc1	10µM*	/	-22	/	?	-14%
COCc1c(C(=O)OCC(=O)N2c3ccccc3CC2C)oc2ccccc12 (configuration not stated)	/	7%	13	6%	/	21%
Cc1ccc(NC(=O)CSc2nnc(NC(=O)NC3CCCCC3)s2)cc1	-17%[7.34 µM]	-13%[46.1 µM]	94	/	-5%[7.34 µM]	20%
CCOC(=O)/C(=C\C=C1/Sc2ccccc2N1CC)C(C)=O	-24%	2.8µM*	-64*	?	?	5%
Cc1cc(C)c2nc(NC3=NCN(CCN4CCOCC4)CN3)nc(C)c2c1	/	/	/	2%	/	/
O=S(=O)(O)CCS	-21%	/	-8	/	-9%	-7%
Cc1ccc(NS(=O)(=O)c2cccc3cccnc23)cc1Cl	/	/	-94*	/	/	73%
Cn1c(=O)n(Cc2ccc(Cl)cc2)c(=O)c2c1nc1n2CCN1Cc1ccco1	/	?	-86*	-23%	/	?
